Measurements: PubChem BioAssay AID1159580 (chemical genetic matrix, 2015)
The whole screen tested about 5,500 compounds, of which about 2,000 (36%) were called active. Roughly 18% stayed inconclusive and do not appear here. No stated cut-off is given here; in the data, active means normalized growth mostly below about 0.91 (no sharp cut-off); inconclusive means no clear call, values can overlap the other calls; inactive means mostly above about 0.92. The list shows a part of the results.

Assay: chemical genetic growth profiling, strain panel (AID 1159580);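 further: tested at 20 µM; growth read once vehicle control cultures reached saturation at 30 °C; 1 = growth at the plate median or of vehicle wells; lower values mean less growth of the strain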
Details: growth OD

Measured: normalized growth

N#CC(O[C@@H]1O[C@H](CO[C@@H]2O[C@H](CO)[C@@H](O)[C@H](O)[C@H]2O)[C@@H](O)[C@H](O)[C@H]1O)c1ccccc1 (some centres not stated)
inactive: S. cerevisiae deletion strains, locus YJR043C, strain POL32, hits give low values 1.01 | S. cerevisiae deletion strains, locus YJR066W, strain TOR1, hits give low values 0.921 | S. cerevisiae deletion strains, locus YJR075W, strain HOC1, hits give low values 0.999 | S. cerevisiae deletion strains, locus YKL009W, strain mrt4, hits give low values 0.99 | S. cerevisiae deletion strains, locus YKL068W, hits give low values 0.991 | S. cerevisiae deletion strains, locus YKL085W, strain MDH1 (second series), hits give low values 0.987 | S. cerevisiae deletion strains, locus YKL085W, strain MDH1, hits give low values 0.987 | S. cerevisiae deletion strains, locus YKL160W, strain elf1, hits give low values 0.983 | S. cerevisiae deletion strains, locus YKR001C, strain vps1, hits give low values 0.988 | S. cerevisiae deletion strains, locus YKR026C, strain gcn3, hits give low values 0.977 | S. cerevisiae deletion strains, locus YKR091W, strain srl3, hits give low values 0.979 | S. cerevisiae deletion strains, locus YLL001W, strain dnm1, hits give low values 0.984 | S. cerevisiae deletion strains, locus YLL026W, hits give low values 0.981 | S. cerevisiae deletion strains, locus YLL041C, strain sdh2, hits give low values 0.991 | S. cerevisiae deletion strains, locus YLR027C, strain aat2, hits give low values 0.987 | S. cerevisiae deletion strains, locus YLR039C, strain RIC1, hits give low values 1.01 | S. cerevisiae deletion strains, locus YLR058C, strain SHM2, hits give low values 1.01 | S. cerevisiae deletion strains, locus YLR102C, strain apc9, hits give low values 0.983 | S. cerevisiae deletion strains, locus YLR113W, strain HOG1, hits give low values 1.03 | S. cerevisiae deletion strains, locus YLR221C, strain rsa3, hits give low values 0.976 | S. cerevisiae deletion strains, locus YLR258W, strain gsy2, hits give low values 0.982 | S. cerevisiae deletion strains, locus YLR262C, strain YPT6 (second series), hits give low values 0.991 | S. cerevisiae deletion strains, locus YLR262C, strain YPT6, hits give low values 1.04 | S. cerevisiae deletion strains, locus YLR268W, strain sec22, hits give low values 0.972 | S. cerevisiae deletion strains, locus YLR320W, strain mms22, hits give low values 0.968 | S. cerevisiae deletion strains, locus YLR330W, strain CHS5, hits give low values 1.01 | S. cerevisiae deletion strains, locus YLR342W, strain FKS1 (second series), hits give low values 1.03 | S. cerevisiae deletion strains, locus YLR342W, strain FKS1, hits give low values 0.967 | S. cerevisiae deletion strains, locus YLR357W, strain rsc2, hits give low values 0.948 | S. cerevisiae deletion strains, locus YLR370C, strain arc18, hits give low values 0.991 | S. cerevisiae deletion strains, locus YLR371W, strain rom2, hits give low values 1.01 | S. cerevisiae deletion strains, locus YLR384C, strain iki3, hits give low values 0.96 | S. cerevisiae deletion strains, locus YLR418C, strain cdc73, hits give low values 1.02 | S. cerevisiae deletion strains, locus YML016C, strain PPZ1, hits give low values 0.986 | S. cerevisiae deletion strains, locus YML032C, strain rad52, hits give low values 1.01 | S. cerevisiae deletion strains, locus YML120C, strain ndi1, hits give low values 0.991 | S. cerevisiae deletion strains, locus YML124C, strain tub3, hits give low values 0.999 | S. cerevisiae deletion strains, locus YMR058W, strain fet3, hits give low values 0.989 | S. cerevisiae deletion strains, locus YMR078C, strain ctf18, hits give low values 1 | S. cerevisiae deletion strains, locus YMR125W, strain sto1, hits give low values 0.965 | S. cerevisiae deletion strains, locus YMR129W, hits give low values 0.985 | S. cerevisiae deletion strains, locus YMR205C, strain PFK2, hits give low values 0.985 | S. cerevisiae deletion strains, locus YMR223W, strain ubp8, hits give low values 1.01 | S. cerevisiae deletion strains, locus YMR231W, strain pep5, hits give low values 0.964 | S. cerevisiae deletion strains, locus YMR307W, strain GAS1, hits give low values 1.01 | S. cerevisiae deletion strains, locus YNL067W, strain RPL9B, hits give low values 1.03 | S. cerevisiae deletion strains, locus YNL071W, strain lat1, hits give low values 0.98 | S. cerevisiae deletion strains, locus YNL183C, strain NPR1, hits give low values 0.976 | S. cerevisiae deletion strains, locus YNL209W, strain ssb2, hits give low values 0.984 | S. cerevisiae deletion strains, locus YNL233W, strain BNI4, hits give low values 1.04 | S. cerevisiae deletion strains, locus YNL248C, strain rpa49, hits give low values 0.983 | S. cerevisiae deletion strains, locus YNL250W, strain rad50, hits give low values 0.969 | S. cerevisiae deletion strains, locus YNL271C, strain bni1, hits give low values 0.986 | S. cerevisiae deletion strains, locus YNL298W, strain CLA4, hits give low values 0.996 | S. cerevisiae deletion strains, locus YNL307C, strain MCK1, hits give low values 0.991 | S. cerevisiae deletion strains, locus YNL322C, strain KRE1 (second series), hits give low values 0.977 | S. cerevisiae deletion strains, locus YNR049C, strain mso1, hits give low values 0.984 | S. cerevisiae deletion strains, locus YNR052C, strain pop2, hits give low values 0.989 | S. cerevisiae deletion strains, locus YOL006C, strain TOP1, hits give low values 1.05 | S. cerevisiae deletion strains, locus YOL012C, strain htz1 1.19 | S. cerevisiae deletion strains, locus YOL147C, strain pex11, hits give low values 0.989 | S. cerevisiae deletion strains, locus YOR001W, strain rrp6, hits give low values 0.946 | S. cerevisiae deletion strains, locus YOR061W, strain CKA2, hits give low values 0.993 | S. cerevisiae deletion strains, locus YOR069W, strain VPS5, hits give low values 0.993 | S. cerevisiae deletion strains, locus YOR070C, strain gyp1, hits give low values 0.967 | S. cerevisiae deletion strains, locus YOR080W, strain dia2, hits give low values 0.966 | S. cerevisiae deletion strains, locus YOR083W, strain WHI5, hits give low values 0.976 | S. cerevisiae deletion strains, locus YOR106W, strain vam3, hits give low values 0.989 | S. cerevisiae deletion strains, locus YOR136W, strain idh2, hits give low values 0.994 | S. cerevisiae deletion strains, locus YOR144C, strain elg1, hits give low values 0.99 | S. cerevisiae deletion strains, locus YOR184W, strain ser1, hits give low values 1.04 | S. cerevisiae deletion strains, locus YOR231W, strain MKK1, hits give low values 0.974 | S. cerevisiae deletion strains, locus YOR265W, strain rbl2, hits give low values 0.981 | S. cerevisiae deletion strains, locus YOR270C, strain vph1, hits give low values 0.98 | S. cerevisiae deletion strains, locus YOR290C, strain snf2, hits give low values 0.988 | S. cerevisiae deletion strains, locus YOR316C, strain cot1, hits give low values 0.985 | S. cerevisiae deletion strains, locus YPL051W, strain arl3, hits give low values 0.98 | S. cerevisiae deletion strains, locus YPL078C, strain atp4, hits give low values 0.984 | S. cerevisiae deletion strains, locus YPL106C, strain sse1, hits give low values 0.972 | S. cerevisiae deletion strains, locus YPL240C, strain hsp82, hits give low values 0.985 | S. cerevisiae deletion strains, locus YPL256C, strain CLN2, hits give low values 0.969 | S. cerevisiae deletion strains, locus YPR119W, strain clb2, hits give low values 1.01 | S. cerevisiae deletion strains, locus YPR141C, strain kar3, hits give low values 0.981 | S. cerevisiae deletion strains, locus YPR163C, strain tif3, hits give low values 0.992 | S. cerevisiae deletion strains, locus YPR167C, strain met16, hits give low values 0.973 | S. cerevisiae deletion strains, strain wtn01, hits give low values 0.984 | S. cerevisiae strains, strain wild type, hits give low values 1.02
